# Reference: PubChem BioAssay
# Unmarked numbers belong to inactive results. For some of these results: Entries with a potency or affinity are not part of this list. Active and inactive are the calls of the source. Unless noted, no rule for the calls is given here.
# Columns and labels:
# [1] = antimalarial activity against Dd2 strain (AID 2302;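 active = growth inhibition above 50% at the single 2 µM test dose, taken to imply half-maximal potency below 2 µM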;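 also: 0% = DMSO untreated growth and 100% = chloroquine plus artemisinin killed control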); settings: P. falciparum Dd2 in RBCs, LDH growth readout, 72 h; at 2 µM; hits give high values
# [2] = human hepatoma cell viability loss – ATP luminescence, cytotoxicity control for P. falciparum antimalarial project, primary screen (AID 2303;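 active = inhibition above 50%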;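 also: 0% = DMSO wells and 100% = digitonin-killed cells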); settings: HepG2 viability, 24-48 h, at 10 µM, hits give high values
# [3] = target: L-lactate dehydrogenase (Plasmodium falciparum (isolate CDC / Honduras)) (UniProt Q27743); assay: PfLDH activity inhibition – cell lysate, 3D7 strain, counter-screen for P. falciparum growth inhibition project (AID 2304);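 also: 0% = vehicle and 100% = reference inhibitor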; settings: P. falciparum 3D7 crude extract, LDH APAD/NBT absorbance; at 2 µM; hits give high values
# [4] = inhibition of 3D7 malaria parasite growth – strain 3D7 (AID 2306);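 also: 0% = DMSO wells and 100% = chloroquine plus artemisinin control wells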; settings: P. falciparum 3D7 erythrocytic growth, LDH absorbance, 72 h; at 2 µM; hits give high values
# [5] = target: Calcium-dependent protein kinase 1 (Plasmodium falciparum (isolate 3D7)) (UniProt P62344); assay: PfCDPK1 kinase inhibitors, biochemical, TCAMS library (AID 1159585; cut-off not given, nearly all actives have IC50 up to about 0.98 µM;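 also: inhibitors leave more ATP so luminescence rises with inhibition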); settings: recombinant PfCDPK1, Kinase-Glo ATP depletion luminescence
# [6] = target: Plasmodium falciparum protein kinase 6 (PK6, PF3D7_1337100) (UniProt Q8IDW1); assay: PfPK6 kinase inhibitors, biochemical, TCAMS library (AID 1159586); settings: recombinant PfPK6, Kinase-Glo ATP depletion luminescence
# [7] = target: Protein kinase 7 (PK7), Plasmodium falciparum 3D7 (PF3D7_0213400) (UniProt Q7YTF7); assay: inhibition of Plasmodium PK7 catalytic activity – biochemical, TCAMS antimalarial set, Kinase-Glo luminescence (AID 1159587); settings: recombinant PfPK7, Kinase-Glo ATP depletion luminescence
# [8] = target: Calcium-dependent protein kinase 4 (Plasmodium falciparum (isolate 3D7)) (UniProt Q8IBS5); assay: PfCDPK4 kinase inhibitors, biochemical, TCAMS library (AID 1159588; cut-off not given, nearly all actives have IC50 up to about 0.91 µM); settings: recombinant PfCDPK4, Kinase-Glo ATP depletion luminescence
# Calcium-dependent protein kinase 4 (Plasmodium falciparum (isolate 3D7)), sequence (Q8IBS5 whole entry, looked up): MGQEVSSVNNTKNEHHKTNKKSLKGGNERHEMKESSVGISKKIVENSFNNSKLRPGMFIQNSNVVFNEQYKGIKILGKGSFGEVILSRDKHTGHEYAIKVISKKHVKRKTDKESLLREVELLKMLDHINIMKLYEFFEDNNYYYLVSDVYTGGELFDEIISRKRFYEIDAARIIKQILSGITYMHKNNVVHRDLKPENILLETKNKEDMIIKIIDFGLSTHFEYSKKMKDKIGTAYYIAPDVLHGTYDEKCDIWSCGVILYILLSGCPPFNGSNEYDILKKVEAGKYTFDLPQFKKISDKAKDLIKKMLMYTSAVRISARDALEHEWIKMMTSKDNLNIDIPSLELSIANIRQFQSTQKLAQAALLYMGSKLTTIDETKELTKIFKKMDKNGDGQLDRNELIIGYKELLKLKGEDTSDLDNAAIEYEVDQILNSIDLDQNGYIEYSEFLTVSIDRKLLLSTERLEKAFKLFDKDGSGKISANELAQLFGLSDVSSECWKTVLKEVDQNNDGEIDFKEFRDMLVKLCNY
# Plasmodium falciparum protein kinase 6 (PK6, PF3D7_1337100), sequence (Q8IDW1 1-305): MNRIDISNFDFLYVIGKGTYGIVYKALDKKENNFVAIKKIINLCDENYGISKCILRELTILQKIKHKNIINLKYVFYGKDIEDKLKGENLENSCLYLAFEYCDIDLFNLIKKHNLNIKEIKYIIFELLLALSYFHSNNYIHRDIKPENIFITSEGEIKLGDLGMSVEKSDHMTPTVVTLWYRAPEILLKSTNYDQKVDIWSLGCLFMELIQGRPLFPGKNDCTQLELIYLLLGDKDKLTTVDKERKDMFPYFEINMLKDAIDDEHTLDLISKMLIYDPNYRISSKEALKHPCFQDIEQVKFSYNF
# Calcium-dependent protein kinase 1 (Plasmodium falciparum (isolate 3D7)), sequence (P62344 whole entry, looked up): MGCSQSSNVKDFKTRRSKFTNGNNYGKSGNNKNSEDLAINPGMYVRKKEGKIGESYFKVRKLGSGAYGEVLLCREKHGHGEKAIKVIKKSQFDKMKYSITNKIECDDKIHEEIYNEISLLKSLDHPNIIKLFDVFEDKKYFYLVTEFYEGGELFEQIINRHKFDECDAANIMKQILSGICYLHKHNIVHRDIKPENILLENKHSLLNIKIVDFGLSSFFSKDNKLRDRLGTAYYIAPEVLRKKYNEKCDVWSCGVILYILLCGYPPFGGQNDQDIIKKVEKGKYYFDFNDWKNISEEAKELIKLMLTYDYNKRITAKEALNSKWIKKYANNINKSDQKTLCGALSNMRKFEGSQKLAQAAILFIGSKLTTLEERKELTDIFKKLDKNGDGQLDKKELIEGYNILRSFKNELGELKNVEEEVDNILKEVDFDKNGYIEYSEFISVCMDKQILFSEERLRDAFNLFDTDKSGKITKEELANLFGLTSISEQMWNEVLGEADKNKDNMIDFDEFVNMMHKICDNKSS
# L-lactate dehydrogenase (Plasmodium falciparum (isolate CDC / Honduras)), sequence (Q27743 whole entry, looked up): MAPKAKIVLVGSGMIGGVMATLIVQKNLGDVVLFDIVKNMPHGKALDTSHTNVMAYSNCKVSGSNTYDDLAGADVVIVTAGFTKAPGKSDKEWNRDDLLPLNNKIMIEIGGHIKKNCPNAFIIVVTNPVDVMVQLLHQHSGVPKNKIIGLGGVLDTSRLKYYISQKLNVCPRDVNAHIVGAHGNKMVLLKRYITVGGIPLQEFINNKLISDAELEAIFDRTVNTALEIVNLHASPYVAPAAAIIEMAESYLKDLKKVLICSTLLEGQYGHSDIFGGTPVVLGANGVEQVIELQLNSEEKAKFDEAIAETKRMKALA
# Protein kinase 7 (PK7), Plasmodium falciparum 3D7 (PF3D7_0213400), sequence (Q7YTF7 1-343): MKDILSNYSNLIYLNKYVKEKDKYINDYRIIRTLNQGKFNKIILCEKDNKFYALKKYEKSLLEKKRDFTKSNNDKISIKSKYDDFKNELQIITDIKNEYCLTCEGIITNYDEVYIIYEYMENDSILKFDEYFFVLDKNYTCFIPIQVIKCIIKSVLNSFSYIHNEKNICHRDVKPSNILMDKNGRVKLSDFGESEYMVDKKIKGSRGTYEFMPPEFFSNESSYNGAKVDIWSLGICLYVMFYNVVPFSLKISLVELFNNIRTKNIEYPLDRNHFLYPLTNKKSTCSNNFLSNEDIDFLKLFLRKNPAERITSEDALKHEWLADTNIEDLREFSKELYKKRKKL
SMILES,growth inhibition [1],inhibition [2],inhibition [3] [%],growth inhibition [4],outcome [5],outcome [6],outcome [7],outcome [8]
Cc1cc(N2CCC(C)CC2)nc2cc(O)ccc12,41%,31%,-1,89% (active),inactive,inactive,inactive,inactive
c1ccc(-c2ccc3c(Nc4ccc5[nH]ccc5c4)ccnc3c2)nc1,78% (active),11%,-7,91% (active),inactive,inactive,inactive,inactive
COc1cc2nc(NCC3CCCCC3)nc(NCc3ccccc3)c2cc1OC,101% (active),18%,7,101% (active),inactive,inactive,inactive,inactive
CCN(CC)S(=O)(=O)c1cc(-c2ccc(=O)n(CC(=O)c3ccc(C)cc3)n2)ccc1C,66% (active),6%,-3,86% (active),inactive,inactive,inactive,inactive
O=c1[nH]c(NCCCCCN2CCC(c3c[nH]c4ccccc34)CC2)ncc1Cc1ccc(Cl)c(Cl)c1,8%,21%,-4,94% (active),inactive,inactive,inactive,inactive
CCN(CC)CCN(Cc1ccc(-c2ccc(C(F)(F)F)cc2)cc1)C(=O)Cn1c(CCc2ccc(F)c(C#N)c2)nc(=O)c2ccccc21,55% (active),18%,-2,98% (active),inactive,inactive,inactive,inactive
CCOc1ccc2nc(N(CCCn3ccnc3)C(=O)C=Cc3cccs3)sc2c1,97% (active),-1%,-1,97% (active),inactive,inactive,inactive,inactive
Cc1nc(N)nc(N)c1CCCOc1ccc(Br)cc1,5%,30%,1,97% (active),inactive,inactive,inactive,inactive
Cc1cc(NC(=O)c2cccs2)ccc1OC1CCN(Cc2ccc(C#N)cc2)CC1,92% (active),34%,4,94% (active),inactive,inactive,inactive,inactive
O=S(=O)(NCCN1CCCC1)c1ccc(-c2cccc(CNC3Cc4ccccc4C3)c2)cc1,57% (active),55% (active),-6,99% (active),inactive,inactive,inactive,inactive
Cc1cc2c(/C=C/C(=O)NC3CCC(CCN4CCc5ccc(C#N)cc5CC4)CC3)cccc2[nH]1 (stereo not given),39%,16%,1,95% (active),inactive,inactive,inactive,inactive
CCCCCCN(CCCCCC)CC(O)c1c(OC)ccc2ccccc12 (stereo not given),100% (active),18%,-1,101% (active),inactive,inactive,inactive,inactive
O=c1c(NCCCN(Cc2ccc(F)cc2)c2ccccn2)c(NCc2ccncc2)c1=O,95% (active),30%,3,101% (active),inactive,inactive,inactive,inactive
Cc1cc(N(C)CCN(C)C)nc(Nc2ccc(Br)cc2)n1,23%,7%,-1,97% (active),inactive,inactive,inactive,inactive
CC(=O)Nc1ccc(C(=O)Nc2cccc(-c3ccc(-c4nc5ccc(F)cc5[nH]4)cc3)c2)cn1,99% (active),10%,-6,99% (active),inactive,inactive,inactive,inactive
O=C(/C=C/c1ccc(Cl)c(Cl)c1)N1CCC(CN2CCC(Cc3cc4ccccc4[nH]3)CC2)CC1,56% (active),49%,-3,96% (active),inactive,inactive,inactive,inactive
FC(F)(F)c1ccc2nc(-c3ccc(-c4ccc(CN5CCN(c6ccncc6)CC5)cc4)s3)[nH]c2c1,50% (active),97% (active),2,100% (active),inactive,inactive,inactive,inactive
O=C(Nc1cccc(-c2cccc(-c3nc4ccc(F)cc4[nH]3)c2)c1)Nc1ccc(F)c(F)c1F,100% (active),83% (active),4,100% (active),inactive,inactive,inactive,inactive
CC(=O)c1ccc(-n2ccnc2)cc1,-1%,-4%,-3,92% (active),inactive,inactive,inactive,inactive
Cc1cccc2[nH]c(-c3cccc(-c4ccc(NC(=O)c5ccc(=O)[nH]n5)cc4)c3)nc12,27%,18%,1,101% (active),inactive,inactive,inactive,inactive
